Screening results from PubChem BioAssay.
Rows were chosen to be rich in hits. Some 6.5% of all compounds tested hit in one or more screens of this group.
Vaccinia mCherry: inhibitors of vaccinia virus infection (mCherry reporter signal); Vaccinia virus mCherry reporter infection, fluorescence; Potency, µM (series often up to 36.5 µM), for the others: at the top dose activity change, negative = inhibition, most hits filed as inhibitors; 310,000 compounds, 0.63% hits; AID 720579; calls by dose curve; tested in A549 cells; also: potency is read from the fitted curve at half-maximal effect; nearly all actives have a fitted effect of over 35% in size
FMDV antiviral: blocks foot and mouth disease virus | FMDV antiviral cell-based qHTS | Potency, µM (doses to about 57.9 µM), for the others: at the highest dose activity change, negative = inhibition, actives largely listed as inhibitors | 410,000 compounds, 1.2% hits | AID 1159524; calls by dose curve; tested in HEK293T cells; also: read-out not given here; potency is read from the fitted curve at half-maximal effect; nearly all actives have a fitted effect of over 45% in size
HCMV antiviral: inhibitors of human cytomegalovirus | AID 1259415 | 410,000 compounds, 4.5% hits | HFF cells, HCMV-luciferase reporter, 72 h; active compounds read low | activity change, negative = inhibition, % at 57.5 µM; in the data active = activity change below about -60%; inconclusive = no clear call, values can overlap the other calls; inactive = above about -39%
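Cell-based, HFFs, 1000 cells/well, 16 h 37C; cpds in DMSO + HCMV-luc, MOI 1 PFU/cell; 72 h 37C; OneGlo luminescence after 5 min RT; norm. to buffer vs Salinomycin 10uM.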
MARV entry inh: blocks Marburg virus binding to or entry into cells | Marburg virus pseudotyped entry inhibition, cell reporter | Potency, µM (highest dose often 37.8 µM), for inactives: top-dose activity change, negative = inhibition, usual class: inhibitors | 300,000 compounds, 1.8% hits; calls by dose curve; tested in HEK293 cells; also: potency is read from the fitted curve at half-maximal effect
Lassa entry inh: blocks Lassa virus binding to or entry into cells. 300,000 compounds, 1.2% hits. Lassa virus pseudotype entry inhibition, cell reporter. Potency, µM (series often up to 37.9 µM), for the others: at the top dose activity change, negative = inhibition, most hits filed as inhibitors; calls by dose curve; tested in HEK293 cells; also: potency is read from the fitted curve at half-maximal effect; nearly all actives have a fitted effect of over 50% in size
Vaccinia Venus: vaccinia inhibition (Venus reporter); Vaccinia virus Venus reporter expression, fluorescence; Potency, µM (series often up to 36.5 µM), without a hit: at the highest dose activity change, negative = inhibition, most hits filed as inhibitors; 330,000 compounds, 0.46% hits; AID 720580; calls by dose curve; tested in A549 cells; also: potency is read from the fitted curve at half-maximal effect; nearly all actives have a fitted effect of over 30% in size
* marks the source's active call; other numbers are inactive results; i = inactive; ? = inconclusive; . = not tested or not shown; [ ] = dose if it differs, or a comment. % is scaled to controls: 0 for no effect and ±100 for the full control effect.

SMILES | Vaccinia mCherry | FMDV antiviral | HCMV antiviral | MARV entry inh | Lassa entry inh | Vaccinia Venus
CC(=O)c1cccc(NC(=O)CSc2ncc3c(n2)-c2cc(Cl)ccc2N(Cc2ccccc2)S3(=O)=O)c1 | ? | 0% | -32 | . | ? | ?
CN(C)c1ccc(CC(=O)N2CCCCC2c2cc(C(=O)Nc3ccccc3Cl)no2)cc1 (stereo unspecified) | -6% | 35µM* | -37 | . | . | -12%
Cc1cccc(NC(=O)c2ccccc2NC(=O)CCC(=O)O)c1 | i | 9% | -79* | ? | -6% | -15%
COc1ccc2cc(C(=O)N3CCN(Cc4ccc5c(c4)OCO5)CC3)[nH]c2c1 | i | -25% | 0 | ? | ? | -21%
CCC(=O)C1=C(c2cccc(OC)c2)N(C(=O)CC)n2c(nnc2C2CCCCC2)S1 | -38% | -19% | -92* | . | ? | ?
CC(=O)c1ccc(NC(=O)C(C)Sc2nnc(-c3ccncc3)n2C2CC2)cc1 (stereo unspecified) | -20% | -23% | -64* | ? | 21% | -10%
Cc1cc(C)nc(N(C#N)CC(=O)c2ccccc2)n1 | ? | -17% | -24 | ? | ? | ?
COc1cc(C(C)=O)ccc1COc1ccc(C(=O)OCC(=O)NC(C)(C)C)cc1OC | i | 20µM* | -36 | ? | ? | -20%
Cc1cccc(N2CCN(c3ncnc4c3nc3n4CCCCC3)CC2C)c1 (stereo unspecified) | ? | 2.2µM* | -98* | . | ? | ?
CCN(CC)CCNC(=O)c1ccc(NC(=O)c2cn(-c3ccc(F)cc3)nc2-c2cccc(OC)c2)cc1 | -22% | 11% | -66* | ? | ? | -23%
CC(C)(C)C(=O)O/N=C(\N)Cc1ccc(-c2csnn2)cc1 | i | -7% | 23 | 8.9µM* | ? | -14%
CC(C)Cc1nc2cc(NS(=O)(=O)N(C)C)cc(C(=O)N3CCc4sccc4C3)c2n1C | 0% | 36% | . | . | . | -7%
Cc1ccc(O)c(C(CC(=O)NCC2(c3ccccc3)CCCC2)c2ccccc2)c1 (stereo unspecified) | -19% | ? | -99* | ? | ? | -11%
CCCN(CCC)S(=O)(=O)c1ccc(C(=O)NCc2ccco2)cc1 | -9% | -6% | -28 | 2% | 0.79µM* | -1%
Cc1noc(C)c1CCC(=O)N1CCOc2ccc(CN3CCN(c4ccccn4)CC3)cc2C1 | ? | ? | . | . | . | -24%
COc1ccc(COc2cc(-c3cccc(OC)c3)nc3ccc(NC(=O)c4ccc(OC)cc4)cc23)cc1 | i | ? | -81* | ? | ? | -11%
Cc1ccc(S(=O)(=O)NC(C)(C)CN2CCNCC2)cc1 | -18% | -14% | -21 | ? | -21%[46.1 µM] | -8%
COc1ccc2c(c1)[C@@H](NC(=O)OCc1ccccc1)[C@H](C)[C@@H](c1ccccc1)N2Cc1cccc(F)c1 | . | . | -10 | . | . | .
CCN(CC)CCN1C(=O)C(O)=C(C(=O)c2cccs2)[C@@H]1c1ccccn1 | . | . | . | 14% | . | .
Cn1cc(CNC2CCN(c3cccc(NC(=O)c4cccnc4)c3)CC2)cn1 | -9% | -8% | . | . | . | -2%
Cc1ccc(N=CC2=C(O)CC(c3ccccc3Cl)CC2=O)cc1 (stereo unspecified) | . | 17% | 45 | . | . | .
CCCCNC(=O)[C@@H]1CC=C[C@@H]2CCN(C3CCCCC3)C(=O)[C@@H]21 | i | . | . | . | . | -2%
O=C(c1cc(S(=O)(=O)N2CCN(c3ccccc3)CC2)ccc1Cl)N1CCCC(C(F)(F)F)C1 (stereo unspecified) | -8% | ? | -82* | ? | ? | -29%
COc1ccccc1N1CC(O)=C(c2nc3ccccc3c(=O)[nH]2)C1=N | 5.6µM* | . | -9 | -1% | -12% | ?
COc1ccc(-c2csc3ncnc(N4CCN(S(=O)(=O)c5ccc(Cl)s5)CC4)c23)cc1 | ? | -27% | -66* | ? | ? | -21%
SMILES | Vaccinia mCherry | FMDV antiviral | HCMV antiviral | MARV entry inh | Lassa entry inh | Vaccinia Venus
COc1ccc(NC(=O)Cn2c(=O)n(Cc3ccco3)c(=O)c3cc(OC)c(OC)cc32)cc1 | 2% | -8% | -97* | 11%[46.1 µM] | ? | 5%
CN1CCN(c2ccc(Nc3ccnc4cc(Cl)ccc34)cc2)CC1 | ? | -15% | -83* | ? | 2.5µM* | ?
CCN(CC)c1ccc(/C=C(\C#N)C(N)=O)cc1 | -16% | 38% | 16 | ? | ? | ?
C[C@H](CO)N1C[C@H](C)[C@@H](CN(C)C)Oc2c(NS(=O)(=O)c3ccc(F)cc3)cccc2C1=O | i | 3% | -73* | . | . | -10%
COc1ccccc1NS(=O)(=O)c1cc(C(=O)NC2CCN(Cc3ccccc3)CC2)ccc1C | . | 0% | -62* | . | . | .
CCCCOc1cccc(C(=O)N(Cc2sccc2C)C2CCS(=O)(=O)C2)c1 (stereo unspecified) | -17% | -9% | -12 | -27%[46.1 µM] | ? | -16%
Cc1cc(=O)n2nc(N3CCCC(C(=O)NCCCN4CC(C)CC(C)C4)C3)sc2n1 (stereo unspecified) | i[7.34 µM] | -14% | ? | . | . | 0%[7.34 µM]
CC[N+]1(CC(=O)c2ccc(I)cc2)CCCCC1 | i | . | . | . | . | -8%
COc1ccc(C(=O)C2CCN(CC(=O)NCc3ccccc3)CC2)cc1 | -26% | ? | 8 | -9%[46.1 µM] | ? | -17%
Cc1nc(SCc2cc(=O)c3cccc(F)c3[nH]2)n[nH]1 | 1% | -11% | 11 | . | 25%[46.1 µM] | -2%
CCN(CC)C(=O)c1ccc(-c2nnc(Nc3ccc(O)cc3)c3ccccc23)cc1 | . | -24% | -75* | . | . | .
CN(Cc1ccco1)c1ncnc2ccc(-c3ccc4c(ccn4C)c3)cc12 | . | -27% | -99* | . | . | .
CCOC(=O)c1c(C)[nH]c(C(=O)CSc2ccccc2)c1C | . | 21% | 35 | ? | 18µM* | -29%
COc1ccc2c3c1O[C@H]1C[C@H](O)C=C[C@@]31CCN(C)C2 | . | -22% | . | . | . | .
C[C@@H]1CC[C@H]2C(=O)O[C@H](COc3ccc(C(C)(C)C)cc3)CN2[C@@H]1c1ccc(Br)cc1 | . | . | . | ? | -27%[14.3 µM] | .
COc1ccc(Cl)cc1NC(=O)Cn1ncc2c3ccccc3n(Cc3ccccc3)c2c1=O | -9% | 5% | -68* | 24%[46.1 µM] | 11%[46.1 µM] | -11%
c1ccc2c(N3CCCCCC3)nc(CN3CCCCC3c3nccs3)nc2c1 (stereo unspecified) | ? | -13% | . | . | . | -12%
Cc1cccc(-c2nnc(SCc3cc(=O)c4cccc(Cl)c4[nH]3)n2C)c1 | -28% | 25µM* | ? | . | -20%[46.1 µM] | -24%
CCOc1ccc(NC(=O)c2ccc(-c3nc(COc4ccccc4)c(C)o3)cc2)cc1 | -7% | -21% | -9 | . | ? | 0%
Oc1c(Cl)cc(Cl)c2cccnc12 | -14% | ? | -99* | . | . | ?
COc1ccc(-c2onc(C)c2C)cc1S(=O)(=O)NCc1ccc(C)o1 | -1% | 39% | -71* | . | ? | -28%
COC(=O)[C@@H](Cc1c[nH]c2ccccc12)NC(=O)c1ccc2c(c1)OCO2 | . | -2% | -105* | . | . | .
